Compound activity as filed in PubChem BioAssay.
MRP resist rev: compounds reversing MRP-mediated drug resistance; H69AR cells + 2 uM doxorubicin, CellTiter-Glo, 72 h; differential viability (reversal), % at 10 µM; 85,000 tested, 0.04% active; AID 602;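 active = viability drop by adding the cancer drug above about 55%, with treated viability meeting a 40% cutoff, limit read from the data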;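 note: viability without doxorubicin minus viability with 2 µM doxorubicin for each compound; larger differential means the compound sensitizes cells more to doxorubicin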
ERa SRC1 pot: ER-alpha (human) coactivator binding potentiation; P03372; TR-FRET ERalpha-LBD/SRC-Cy5 coactivator binding, 2 h; 100 = basal binding, no effect; coactivator binding (% of control), % at 25.6 µM; 86,000 tested, 1.3% active; in the data active = activity above about 200%;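 note: binding measured in presence of low estradiol as agonist stimulus; 0% = peptide alone without receptor and 100% = receptor with peptide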
MRP-1 activ: activators of MRP-1; H69AR cells + doxorubicin, viability rescue, CellTiter-Glo; viability increase, % at 10 µM; 140,000 tested, 0.61% active; AID 799;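 active = viability gain under doxorubicin at or above a set limit, the compound median plus 3 SD, cut at about 4.7% in these data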;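 note: MRP-1 overexpressing cells given doxorubicin 25 µM after compound pretreatment; 18-22 h compound pretreatment then 72 h with doxorubicin before readout; 0% = doxorubicin-only wells and 100% = vehicle-treated cells without doxorubicin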
ERa coact inh: blocks coactivator binding to human estrogen receptor alpha; P03372; TR-FRET ER-alpha LBD / SRC-1 peptide, estradiol-bound; inhibition, % at 25.6 µM; 86,000 tested, 1.7% active; AID 629; in the data active = inhibition above about 50%;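 note: 0% = receptor plus peptide control and 100% = peptide only without receptor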
Smad3 FoxH1 inh: inhibitors of human Smad3 transcription factor binding | P84022 | TR-FRET Smad3/Dy647-FoxH1 peptide binding, europium anti-His | inhibition, % at 25 µM | 88,000 tested, 0.29% active | AID 630;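 active = compounds that reduce the energy-transfer binding signal between the protein and its labelled peptide by more than half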;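 note: 0% = Smad3 plus labelled peptide maximal FRET and 100% = peptide-only background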
ERb SRC1 inh: blocks coactivator binding to human estrogen receptor beta; Q92731; TR-FRET ER-beta LBD / SRC1-Cy5 peptide binding; receptor agonist-loaded with 1 µM estradiol; inhibition, % at 25.6 µM; 86,000 tested, 1.3% active;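 active = compounds whose percent inhibition of the receptor-coactivator binding signal exceeds about 50% in the single-dose screen, limit read from the data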;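 note: 0% = receptor plus peptide wells without compound and 100% = peptide-only wells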
Target sequence (Q92731 whole entry, looked up, the tested form may be a part): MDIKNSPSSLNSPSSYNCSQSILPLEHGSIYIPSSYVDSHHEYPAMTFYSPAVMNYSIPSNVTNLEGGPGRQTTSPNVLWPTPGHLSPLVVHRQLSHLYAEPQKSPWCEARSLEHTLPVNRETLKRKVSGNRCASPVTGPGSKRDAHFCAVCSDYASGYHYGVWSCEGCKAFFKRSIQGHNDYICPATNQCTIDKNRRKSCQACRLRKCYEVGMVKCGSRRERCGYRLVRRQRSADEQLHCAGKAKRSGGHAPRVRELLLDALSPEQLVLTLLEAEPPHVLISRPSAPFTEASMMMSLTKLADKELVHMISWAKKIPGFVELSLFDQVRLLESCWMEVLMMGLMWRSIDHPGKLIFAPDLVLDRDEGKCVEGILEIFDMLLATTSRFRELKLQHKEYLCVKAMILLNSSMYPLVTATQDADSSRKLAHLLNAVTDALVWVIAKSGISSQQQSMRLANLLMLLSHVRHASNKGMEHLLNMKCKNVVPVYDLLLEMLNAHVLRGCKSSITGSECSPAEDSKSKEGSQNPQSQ
The depositor's hits bear a star; x = not tested or not shown; [ ] = remark or other dose. Sampled rows, rich in hits. Any-hit rate of the full collection: about 2.8%.

SMILES	MRP resist rev	ERa SRC1 pot	MRP-1 activ	ERa coact inh	Smad3 FoxH1 inh	ERb SRC1 inh
CCSc1nc2c(cnn2-c2ccc(C)cc2)c(=O)[nH]1	3	628*	-2	-19	4	23
CCCc1nc(NCC2CCCO2)c2nnn(Cc3ccccc3)c2n1 (stereo not given)	6	102	0	2	4	-6
COc1cccc(/C=N/n2c(SC)nnc2-c2ccccc2)c1O	-40	89	-4	16	1	68*[fluorescence artefact?]
O=[N+]([O-])c1ccc(NN=C2c3ccccc3Cc3ccccc32)c([N+](=O)[O-])c1	x	x	x	x	15	x
COc1ccc(C2OCC3(CO2)SC(=O)NC3=O)cc1 (stereo not given)	x	x	-2	x	x	x
O=C(O)c1ccccc1N[C@H](c1ccccc1)c1ccc2cccnc2c1O	x	x	x	x	-2	x
CN(C)c1ccc(O)c2c1CC1CC3[C@@H](N(C)C)C(=O)C(C(N)=O)=C(O)[C@]3(O)C(=O)C1=C2O (stereo not given in full)	-5	2	-4	98*[fluorescence artefact?]	55*[fluorescence artefact?]	100*[fluorescence artefact?]
Cc1sc2c(c1C)c(=O)n(-c1ccccc1)c1nnc(C)n21	x	x	-3	x	x	x
Cc1sc2ncnc(NCc3ccco3)c2c1C	-2	61	-4	58*	2	54*
O=C(O)[C@H]1CC=CC[C@@H]1C(=O)Nc1cccc(O)c1	x	x	x	x	-9	x
CCOC(=O)CCC(=O)Nc1ccccc1C(N)=O	-4	129	-1	53*	0	-3
O=C1[C@@H]2[C@H](C(=O)N1CN1CCOCC1)[C@H]1[C@@H]3C=C[C@@H]([C@@H]4C(=O)N(CN5CCOCC5)C(=O)[C@@H]34)[C@@H]21	x	x	x	x	0	x
Cn1c(=O)c2c(nc(Oc3ccc4c(c3)OCO4)n2Cc2ccc(Br)cc2)n(C)c1=O	-6	103	x	2	-19	52*
COc1ccccc1-c1nnc2n1N=C(c1ccc(O)c(O)c1)CS2	-25	50	-4	60*[fluorescence artefact?]	16	75*[fluorescence artefact?]
CC(C)(CC(=O)Nc1ccccc1)C(=O)O	x	x	x	x	2	x
COc1ccc(-c2nnc(Nc3nc4c(OC)cccc4s3)o2)cc1	-17	96	-3	77*[fluorescence artefact?]	3	73*[fluorescence artefact?]
CCOC(=O)c1cnc2cc(-c3ccc(C(C)(C)C)cc3)nn2c1N	x	x	-2	x	x	x
NS(=O)(=O)c1ccc(N=Nc2nc3[nH]c(=O)[nH]c(=O)c3[nH]2)cc1	x	x	x	x	3	x
O=C(COC(=O)CC1CCCC1)Nc1cc2c(cc1Cl)C(=O)c1ccccc1C2=O	-23	62	-1	52*	12	46
Cc1cc(Br)ccc1NC(=O)CNC(=O)CN1C(=O)NC2(CCCCCC2)C1=O	2	118	7.5*	-1	0	-1
CCOc1ccc(-c2nn3c(-c4ccccc4)nnc3s2)cc1	-9	110	3	2	27	2
Cc1ccc2c(c1)c1c3n2CC(=C2C(=O)OC(C)(C)OC2=O)NC3CCC1 (stereo not given)	-15	82	1	44	-6	54*[fluorescence artefact?]
Cc1nnc(NC(=O)Cc2cccs2)s1	2	50	-2	74*	11	73*[fluorescence artefact?]
CCS(=O)(=O)Nc1ccc(C(=O)CC2(O)C(=O)Nc3ccccc32)cc1 (stereo not given)	-9	219*[fluorescence artefact?]	-1	-3	0	-4
CC(C)CC(c1nnnn1Cc1ccccc1)N1CCC(C(N)=O)CC1 (stereo not given)	10	210*[fluorescence artefact?]	-3	-6	2	-12
SMILES	MRP resist rev	ERa SRC1 pot	MRP-1 activ	ERa coact inh	Smad3 FoxH1 inh	ERb SRC1 inh
COc1cccc2cc3c(=O)n(-c4ccccc4)nc-3oc12	1	6	-5	99*[fluorescence artefact?]	1	81*
Cc1ccc(NC(=O)C(=O)c2c(-c3ccccc3)cc3ccccn23)cc1S(=O)(=O)N1CCOCC1	13	104	4.8*	-11	19	-4
CCOC(=O)C1=C(C)Nc2sc(C(=O)c3ccc(OC)cc3)c(N)c2C1c1ccc(C(=O)OC)cc1 (stereo not given)	x	x	7.3*	x	x	x
O=C(NCC1CCCO1)c1cc(-c2ccco2)nc2ccccc12 (stereo not given)	0	43	-2	69*[fluorescence artefact?]	10	75*[fluorescence artefact?]
CCc1nccn1C(=O)c1cnn2c(C(F)F)cc(-c3ccc(C)cc3)nc12	x	x	6.0*	x	x	x
CCOC(=O)c1ccc(NC(=O)CSc2nnc(COc3ccccc3)n2C)cc1	17	178	0	13	9	8
CC(C)(C)c1ccc(O)c(CN(Cc2cc(C(C)(C)C)ccc2O)C2CCCCC2)c1	x	x	x	x	11	x
O=C(O)c1ccc(SSc2ccc(C(=O)O)cn2)nc1	x	x	x	x	1	x
CN(C)S(=O)(=O)c1nc(Cl)c2[nH]cnc2n1	x	x	x	x	16	x
CC(NC(=O)c1ccccc1)(C(=O)O)C(=O)O	x	x	x	x	-10	x
COc1cc2c3cc1Oc1cc(ccc1O)C[C@@H]1c4c(cc(OC)c(O)c4Oc4ccc(cc4)C[C@H]3[N+](C)(C)CC2)CC[N+]1(C)C	x	x	x	x	2	x
Cn1c(=O)c2[nH]c(CCCCC(=O)O)nc2n(C)c1=O	x	x	x	x	2	x
COc1ccc(C(=O)NCCn2ccc3ccccc32)cc1	-6	104	2	4	-4	2
C[C@@]12C[C@H](O)[C@@H]3[C@H](CCC4=CC(=O)CC[C@]43C)[C@H]1CC[C@H]2c1csc(N)n1	x	x	x	x	15	x
COc1ccc2[nH]c3nc(SCc4nnc(-c5ccc(C)cc5)o4)nnc3c2c1	-28	197	-1	81*	6	64*[fluorescence artefact?]
O=C(COc1ccc(Cl)cc1)Nc1nc(-c2ccc(S(=O)(=O)N3CCOCC3)cc2)cs1	5	275*[fluorescence artefact?]	-1	12	2	19
Cn1c(-c2ccc(N)cc2)nc2ccccc21	5	650*[fluorescence artefact?]	0	3	0	-7
CC(=O)C1=C(C)NC(SCC(=O)c2ccc(-c3ccccc3)cc2)=C(C#N)C1c1cccnc1 (stereo not given)	-4	355*[fluorescence artefact?]	-3	38	-7	29
N#CCSc1nc2scc(-c3cccs3)c2c(=O)n1CCc1ccccc1	-3	113	0	-16	-1	-5
CN1CCc2ccccc2[C@H]1Cc1ccccc1NC(=O)c1sc2ccccc2c1Cl	x	x	x	x	32	x
CC(=O)Nc1c(C(=O)N2CCN(c3ccccn3)CC2)cnn1-c1ccc(C)cc1	x	x	-1	x	x	x
Fc1ccc(NCc2cccnc2)cc1F	-6	120	-2	62*	11	-2
